Consider 15 compounds from PubChem BioAssay (NCI).

This is part of a sample that, as a whole, favours compounds with a hit. Of some 83,000 tested, about 20% had one in any assay.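 Growth was measured after 48 h exposure to one concentration of compound in 96-well plates. Values under 10 count as active.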 Unmarked numbers belong to inactive results. Calls of active or inactive are those of the source.

Test systems include NCI-H23 lung; NCI-H226 lung; HOP-62 NSCLC; NCI-H460 lung; HOP-92 NSCLC; NCI-H522 lung; 786-0 renal; COLO 205 colon; A549/ATCC NSCLC.
What all share (assay): NCI-60 one-dose screen, 48 h (100 = growth as untreated, 0 = no growth, -100 = all killed)
Details in all cases: 10 µM

In the case of `O=C(COc1cccc(/C=C2\CSc3ccc(Cl)cc3C2=O)c1)c1ccc(Cl)cc1`, the growth was 75.1% in the assay with NCI-H23 lung; 84.3% with NCI-H226 lung; 83.6% in the assay with HOP-62 NSCLC; 91.3% with NCI-H460 lung; 15.6% in the assay with HOP-92 NSCLC; 36.8% in the assay with NCI-H522 lung. Besides, the values for the growth with 786-0 renal and in the assay with COLO 205 colon were 94.6% and 115%, respectively.

Turning to `COc1ccc(C(=O)COc2cccc(/C=C3\Cc4ccccc4C3=O)c2)cc1`, the growth in the assay with NCI-H23 lung is 74.5%; with NCI-H226 lung, 73.4%; in the assay on HOP-62 NSCLC, 93.2%; in the assay with NCI-H460 lung, 111%; in the assay with HOP-92 NSCLC, 48.7%; in the assay with NCI-H522 lung, 56.6%. The growth with 786-0 renal is 82.2%; in the assay with COLO 205 colon it was 124%.

With `CCC(=O)OC1CCC2C3CCC(=O)OC3C(C)(CCC(=O)O)CC12C` (stereo unspecified), the growth was 33.1% with NCI-H23 lung; 60.1% in the assay with NCI-H226 lung; 38.5% with HOP-62 NSCLC; 42.6% in the assay on NCI-H460 lung; -1.1% (active) in the assay on HOP-92 NSCLC; 24.7% with NCI-H522 lung. Further, the growth was -41.7% (active) with 786-0 renal and 41.7% with COLO 205 colon.

Turning to `COc1cc(-c2csc(NC(=O)Nc3ccc(Cl)c(C(F)(F)F)c3)n2)cc(OC)c1OC`, the growth with NCI-H23 lung was 1.27% (active); in the assay with NCI-H226 lung, -6.43% (active); in the assay with HOP-62 NSCLC, -23.8% (active); in the assay with NCI-H460 lung, 2.24% (active); in the assay on HOP-92 NSCLC, -35.4% (active); in the assay on A549/ATCC NSCLC, 0.191% (active). Further, the figures for the growth in the assay with 786-0 renal and in the assay on COLO 205 colon were -12.4% (active) and -58.1% (active), respectively.

For `COc1cc(C2C(C#N)=C(N)Oc3cc(O)ccc32)cc(OC)c1OC` (stereo unspecified), the growth in the assay with NCI-H23 lung was 30.7%; with NCI-H226 lung, 68.4%; in the assay on HOP-62 NSCLC it was 53.2%; in the assay with NCI-H460 lung it was 9.65% (active); with HOP-92 NSCLC it was 49.7%; with A549/ATCC NSCLC it was 21.4%. Moreover, the growth in the assay with 786-0 renal was 40.6%; in the assay on COLO 205 colon, 8.35% (active).

Consider `CC(C)(O)CCl`, for which the growth with NCI-H23 lung was 109%; in the assay with NCI-H226 lung, 96.7%; in the assay with HOP-62 NSCLC it was 107%; with NCI-H460 lung, 102%; with HOP-92 NSCLC it was 114%; in the assay on A549/ATCC NSCLC, 98.4%. The growth with 786-0 renal was 114%; in the assay on COLO 205 colon, 126%.

Turning to `CC[C@@H]1NC(=O)[C@H]([C@H](O)[C@H](C)C/C=C/c2ccc(CN3C(=O)CCCC3=O)cc2)N(C)C(=O)[C@H](C(C)C)N(C)C(=O)[C@H](CC(C)C)N(C)C(=O)[C@H](CC(C)C)N(C)C(=O)[C@@H](C)NC(=O)[C@H](C)NC(=O)[C@H](CC(C)C)N(C)C(=O)[C@H](C(C)C)NC(=O)[C@H](CC(C)C)N(C)C(=O)CN(C)C1=O`, the growth was 68.8% with NCI-H23 lung; -22.8% (active) in the assay with NCI-H226 lung; 62.1% with HOP-62 NSCLC; 71.2% in the assay on NCI-H460 lung; 53.3% with HOP-92 NSCLC; 47.1% in the assay with A549/ATCC NSCLC. Also, the growth with 786-0 renal was 67.1%; with COLO 205 colon, 53.9%.

With `Cc1cc(SCc2ccccc2)nc(N)n1`, the growth in the assay on NCI-H23 lung was 97.3%; with NCI-H226 lung, 115%; in the assay on HOP-62 NSCLC it was 105%; in the assay on NCI-H460 lung, 111%; with HOP-92 NSCLC, 85.2%; in the assay on A549/ATCC NSCLC it was 105%. Also, the growth in the assay with 786-0 renal is 79.1%; with COLO 205 colon, 127%.

As to `O=C(N/N=C/c1ccc([N+](=O)[O-])cc1)c1ccccc1Nc1cccc(C(F)(F)F)c1`, the growth in the assay on NCI-H23 lung is 91.2%; in the assay on NCI-H226 lung, 95.2%; in the assay with HOP-62 NSCLC it was 89.4%; in the assay on NCI-H460 lung it was 115%; in the assay on HOP-92 NSCLC, 61%; in the assay with NCI-H522 lung it was 88.8%. For the same compound, the figures for the growth in the assay with 786-0 renal and in the assay with COLO 205 colon were 73% and 131%, respectively.

With `O=C(N/N=C/c1ccc(Cl)cc1)c1ccccc1Nc1cccc(C(F)(F)F)c1`, the growth in the assay on NCI-H23 lung was 91.2%; in the assay with NCI-H226 lung it was 81.2%; in the assay on HOP-62 NSCLC, 72.9%; with NCI-H460 lung, 86.8%; in the assay on HOP-92 NSCLC, 73.7%; with NCI-H522 lung it was 77.9%. Also, the growth with 786-0 renal is 86%; in the assay on COLO 205 colon it was 108%.

For `CN(C)CCOc1cccc(NC2=C(Cl)C(=O)C(Nc3cccc(OCCN(C)C)c3)=C(Cl)C2=O)c1`, the growth with NCI-H23 lung was -59.5% (active); with NCI-H226 lung, -74.6% (active); in the assay on HOP-62 NSCLC it was -82.9% (active); in the assay with NCI-H460 lung, 55.4%; with HOP-92 NSCLC it was -70.1% (active); with NCI-H522 lung it was -91.3% (active). Moreover, the growth in the assay on A549/ATCC NSCLC was 57.9%; in the assay with 786-0 renal it was -86.4% (active); with COLO 205 colon it was -82.9% (active).

Regarding `Nc1cc(Br)c(-c2nn3c(CCC(=O)c4nc5ccccc5[nH]4)nnc3s2)c(Br)c1`, the growth in the assay with NCI-H23 lung is 87.3%; with NCI-H226 lung it was 83.6%; with HOP-62 NSCLC it was 103%; in the assay on NCI-H460 lung, 102%; with HOP-92 NSCLC, 72.8%; with A549/ATCC NSCLC, 101%. The growth was 99.8% in the assay with 786-0 renal and 107% with COLO 205 colon.

Take `COc1ccccc1N1CCCSC1=Nc1ccccc1`: the growth with NCI-H23 lung is 104%; with NCI-H226 lung, 107%; in the assay with HOP-62 NSCLC it was -5.39% (active); with NCI-H460 lung it was 99.7%; in the assay on HOP-92 NSCLC, 68.4%; with NCI-H522 lung it was 71.9%. Besides, the growth was 99.2% with A549/ATCC NSCLC and 104% in the assay with COLO 205 colon.

`CC(C)=CCC/C(C)=C/CC/C(C)=C/CC/C=C(\C)CC/C=C(\C)CCC(=O)Nc1ccn(C2OC(CO)C(O)C2(F)F)c(=O)n1` (stereo unspecified): the growth is 25.3% in the assay on NCI-H23 lung; 50.3% in the assay with NCI-H226 lung; 11.1% in the assay with HOP-62 NSCLC; 6.85% (active) with NCI-H460 lung; 10.2% in the assay with HOP-92 NSCLC; 26.1% in the assay on NCI-H522 lung. Further, the growth with 786-0 renal is -11.2% (active); in the assay with COLO 205 colon, 43.5%.

On to `CC(=O)OC1CC2C(C)(C)CCC[C@]2(C)C2=C1C(O)=C(C(C)C)C(=O)C2=O` (stereo partly specified), for which the growth in the assay on NCI-H23 lung was 9.91% (active); in the assay on NCI-H226 lung, -71.1% (active); in the assay with HOP-62 NSCLC, -40.3% (active); in the assay with NCI-H460 lung, -39.8% (active); with HOP-92 NSCLC it was -79.2% (active); in the assay on A549/ATCC NSCLC, 6.64% (active). Besides, the values for the growth in the assay with 786-0 renal and in the assay on COLO 205 colon were -3.43% (active) and -38.5% (active), respectively.
